{
  "source": "PubChem BioAssay AID488969",
  "about": "(Vanderbilt High Throughput Screening Facility, 2010)",
  "note": "Over roughly 110,000 compounds, “z-score” has its median near -0.1; the highest 2% begin near 2. What follows is part of a selection rich in the highest values, with near analogues and random picks from the rest. Activity calls are given as the source filed them.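 Rule for the calls: active = z-score in the third read window above 3 or below -3; inactive = the rest.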",
  "data": [
    {"biological_target": "Metabotropic glutamate receptor 8 (Rattus norvegicus) (UniProt P70579)", "sequence (P70579 whole entry, looked up)": "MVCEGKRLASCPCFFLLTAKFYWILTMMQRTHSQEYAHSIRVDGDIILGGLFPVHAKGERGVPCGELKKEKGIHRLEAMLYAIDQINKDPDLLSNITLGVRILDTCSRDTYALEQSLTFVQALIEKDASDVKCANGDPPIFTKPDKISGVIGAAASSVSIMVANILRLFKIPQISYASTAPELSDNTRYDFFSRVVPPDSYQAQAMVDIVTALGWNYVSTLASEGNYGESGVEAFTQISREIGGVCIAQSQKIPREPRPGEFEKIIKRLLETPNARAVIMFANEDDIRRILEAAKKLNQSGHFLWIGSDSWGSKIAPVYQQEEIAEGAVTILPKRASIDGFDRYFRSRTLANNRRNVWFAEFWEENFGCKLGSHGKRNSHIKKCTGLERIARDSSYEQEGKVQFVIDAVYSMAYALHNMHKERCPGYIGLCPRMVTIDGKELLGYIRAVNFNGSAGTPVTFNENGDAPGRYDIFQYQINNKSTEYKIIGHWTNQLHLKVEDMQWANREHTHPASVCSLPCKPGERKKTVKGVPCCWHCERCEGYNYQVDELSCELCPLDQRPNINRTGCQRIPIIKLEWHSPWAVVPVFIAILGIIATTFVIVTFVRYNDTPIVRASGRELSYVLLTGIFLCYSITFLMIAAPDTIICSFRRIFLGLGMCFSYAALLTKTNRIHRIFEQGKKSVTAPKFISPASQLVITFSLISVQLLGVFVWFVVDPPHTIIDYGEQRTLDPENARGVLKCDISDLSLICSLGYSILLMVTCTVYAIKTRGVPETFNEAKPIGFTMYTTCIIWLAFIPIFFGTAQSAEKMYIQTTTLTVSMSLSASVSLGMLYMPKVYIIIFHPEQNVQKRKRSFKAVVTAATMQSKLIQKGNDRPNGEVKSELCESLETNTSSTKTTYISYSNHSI", "test": "mGluR8 Gi/Go-coupled signaling modulation – cell-based, rat, thallium flux, HTS, primary screen (AID 488969)", "settings": "HEK293 rat mGluR8, GIRK (G protein-gated inwardly rectifying potassium channel) thallium flux, FluoZin2; at 10 µM; stronger effect = higher value; submaximal glutamate (EC20) added with thallium", "values": [
      {"smiles": "CCOc1ccc(OC(=O)NC(c2ccccc2)C(Cl)(Cl)Cl)cc1", "note": "(stereo not drawn)", "z-score": -0.048},
      {"smiles": "CC(=O)CCc1oc2ccc(NC(C)=O)cc2c1-c1ccc(C)o1", "z-score": -0.484},
      {"smiles": "COc1ccc(NCC(=O)Nc2ccccc2C#N)cc1Cl", "z-score": -0.204},
      {"smiles": "O=C(N/N=C/c1ccc(-c2ccccc2[N+](=O)[O-])o1)c1cncc(Br)c1", "z-score": -1.68},
      {"smiles": "Cc1c(C2Nc3ccccc3C(=O)N2O)cnn1C", "note": "(stereo not drawn)", "z-score": 0.189},
      {"smiles": "CCc1nnc(NC(=O)c2ccc(S(=O)(=O)N3CCCc4ccccc43)cc2)o1", "z-score": 0.372},
      {"smiles": "COc1cccc(/C=N/n2c(=S)n(C)c3cc(C)c(C)cc32)c1OC", "z-score": 0.276},
      {"smiles": "CC(/C=N/n1c(C2CCCCC2)n[nH]c1=S)=C\\c1ccccc1", "z-score": 2.13},
      {"smiles": "O=C(NCc1ccco1)C1CCN(c2ccc(N3CCOCC3)nn2)CC1", "z-score": 0.321},
      {"smiles": "Cc1cc(NC(=O)c2c(F)cccc2Cl)n(-c2nc3ccccc3[nH]2)n1", "z-score": "3.06 (active)"},
      {"smiles": "COC(=O)c1ccccc1NC(=O)C1CC(=O)N(c2ccccc2)C1", "note": "(stereo not drawn)", "z-score": -0.0106},
      {"smiles": "COc1ccc(Cl)cc1N(CC(=O)Nc1ccccc1SC)S(C)(=O)=O", "z-score": 0.203},
      {"smiles": "COc1ccc(-c2cc(C(F)(F)F)nc(SCC(=O)NCCN3CCOCC3)n2)cc1OC", "z-score": 0.846},
      {"smiles": "CN(C)S(=O)(=O)c1ccc(NC(=O)/C=C/c2ccccc2Cl)cc1", "z-score": -0.0315},
      {"smiles": "O=C(Oc1ccc([N+](=O)[O-])cc1)c1cccnc1", "z-score": -0.0965},
      {"smiles": "Cc1c(C(=O)NN)nc2ccccn12", "z-score": -0.145},
      {"smiles": "COc1c(Cl)cc(Cl)cc1CNCCNCC(C)O", "note": "(stereo not drawn)", "z-score": "3.74 (active)"},
      {"smiles": "C=CCNC(=S)NNC(=O)c1ccc(OCCC)cc1", "z-score": 0.095},
      {"smiles": "O=C(NC(=S)Nc1ccc(N2CCOCC2)cc1)c1ccc2c(c1)OCCO2", "z-score": 0.0862},
      {"smiles": "CCOC(=O)c1c(NC(=O)C2CCCN(S(=O)(=O)c3ccccc3)C2)sc2c1CCCC2", "note": "(stereo not drawn)", "z-score": 0.269},
      {"smiles": "N=C(N)SCc1nc2ccccn2c1Br", "z-score": 0.308},
      {"smiles": "CN(C)CCNc1ncnc2c1cnn2-c1ccc(Cl)cc1", "z-score": "3.51 (active)"},
      {"smiles": "CN(CCOC(=O)C1c2ccccc2Oc2ccccc21)C(C)(C)C", "z-score": 0.442},
      {"smiles": "N#Cc1c(NC(=S)NC(=O)c2ccccc2)sc2c1CCC2", "z-score": 0.849},
      {"smiles": "O=S(=O)(Cc1ccccc1Cl)Nc1ccccn1", "z-score": 1.91},
      {"smiles": "CCCn1c(C)cc(/C=C(\\C#N)C(=O)OCC(=O)Nc2cccc(OC)c2)c1C", "z-score": "3.42 (active)"},
      {"smiles": "S=c1[nH]nc(-c2cc3ccccc3o2)n1Cc1ccccc1", "z-score": 2.66},
      {"smiles": "O=C(c1cnn2c(C(F)(F)F)cc(-c3ccco3)nc12)N1CCCCCC1", "z-score": 2.24},
      {"smiles": "CC(=O)c1cnc(N(C)C)s1", "z-score": 0.141},
      {"smiles": "CN(C)S(=O)(=O)N(CC(=O)Nc1cccc(F)c1)c1ccccc1", "z-score": 0.587},
      {"smiles": "CCNC(=S)Nc1nc2c(cc1C(=O)OCC)CCCC2", "z-score": "8.73 (active)"},
      {"smiles": "Cn1cc(Cl)c(C(=O)Nc2nc3ccc(Cl)cc3s2)n1", "z-score": 0.119},
      {"smiles": "CCCCNC(=O)Cn1nc([N+](=O)[O-])c([N+](=O)[O-])c1C", "z-score": -0.27},
      {"smiles": "COc1ccc(-c2cc(-c3ccc(F)cc3)nc(N3CCN(C)CC3)n2)cc1", "z-score": 0.083},
      {"smiles": "Cc1ccc(Oc2ncc(CN3CC(C)OC(C)C3)s2)cc1", "note": "(stereo not drawn)", "z-score": -0.107},
      {"smiles": "CCCCNC(=O)c1ccc(N2CCC3(CC2)OCCO3)c([N+](=O)[O-])c1", "z-score": -0.757},
      {"smiles": "CCN(CC)C(=O)C1CCCN(C(=O)Nc2ccc(NC(=O)N3CCCC(C(=O)N(CC)CC)C3)cc2)C1", "note": "(stereo not drawn)", "z-score": -0.196},
      {"smiles": "O=C(O)/C(=C\\c1ccc(Br)cc1)c1ccc(S(=O)(=O)N2CCCCC2)s1", "z-score": -0.862},
      {"smiles": "COC(=O)CSC1=C(C#N)C(=O)NC(c2ccccc2)S1", "note": "(stereo not drawn)", "z-score": -0.603},
      {"smiles": "CC(C)c1ccc2c(c1)C(=O)NC(C)(C)C2", "z-score": -0.156},
      {"smiles": "COc1ccc(C2c3c(ncn(CCN4CCOCC4)c3=N)Oc3ccc4ccccc4c32)cc1OC", "note": "(stereo not drawn)", "z-score": 0.922},
      {"smiles": "O=C(O)CCN1C(=O)/C(=C/c2ccc(-c3nc4ccccc4s3)o2)SC1=S", "z-score": 1.83},
      {"smiles": "CC1=CC(C)(C)n2c(O)c(N=NC(N)=S)c3cc(C)cc1c32", "z-score": 1.04},
      {"smiles": "CCCCC(=O)Nc1ccc(Br)cc1C(=O)O", "z-score": -0.24},
      {"smiles": "COc1ccccc1NC(=O)CNC(=O)c1ccccc1C", "z-score": 0.371},
      {"smiles": "COc1cccc(C2CC(c3ccc(Cl)cc3)n3nc(N)nc3N2)c1", "note": "(stereo not drawn)", "z-score": 0.802},
      {"smiles": "COc1cc(C2C(Oc3ccccc3C)C(=O)N2Cc2ccc(F)cc2)cc(OC)c1OC", "note": "(stereo not drawn)", "z-score": -0.106},
      {"smiles": "COCCCNC(=O)Cn1ncc2ccsc2c1=O", "z-score": -0.327},
      {"smiles": "Cc1cc(C(=O)CSc2nnc(-c3cccnc3)n2-c2ccccc2)c(C)n1CC1CCCO1", "note": "(stereo not drawn)", "z-score": -0.185},
      {"smiles": "CCn1cc(C(=O)Nc2nnc(C)s2)c(=O)c2cc(F)c(N3CCN(C(=O)c4ccco4)CC3)cc21", "z-score": -0.178},
      {"smiles": "Cc1ccccc1NS(=O)(=O)c1cc(S(C)(=O)=O)ccc1Cl", "z-score": -0.0663},
      {"smiles": "O=C(Nc1ccccc1)c1ccc(CSc2ccccn2)cc1", "z-score": -0.0973},
      {"smiles": "CC(C)C(=O)NC(=S)Nc1nnn(C)n1", "z-score": 0.169},
      {"smiles": "N=c1sccn1CC(=O)Nc1ccc(S(=O)(=O)N2CCOCC2)cc1", "z-score": 2.19},
      {"smiles": "OC(COCCC12CC3CC(CC(C3)C1)C2)CN1CCCCC1", "note": "(stereo not drawn)", "z-score": -0.152},
      {"smiles": "CCOc1ccc(C(=O)CN2CCN(S(=O)(=O)c3ccc(Br)cc3)CC2)cc1", "z-score": "4.08 (active)"},
      {"smiles": "O=C(N/N=C\\c1ccc(Sc2ccccn2)o1)c1cccc(Br)c1", "z-score": 1.77},
      {"smiles": "Cc1ccc(Nc2nnc(-c3ccncc3)s2)c(Br)c1", "z-score": 0.13},
      {"smiles": "Cc1nn(CC(=O)OCC(=O)Nc2ccccc2[N+](=O)[O-])c(C)c1[N+](=O)[O-]", "z-score": 0.113},
      {"smiles": "O=C(c1ccc(-c2ccccc2)cc1)N1CCN(c2ncccn2)CC1", "z-score": "3.97 (active)"},
      {"smiles": "CCCn1c(NC(=S)Nc2ccccc2)nc2ccccc21", "z-score": 2.89},
      {"smiles": "CCCCCCC1CC(CSc2ncn[nH]2)OC1=O", "note": "(stereo not drawn)", "z-score": -0.0128},
      {"smiles": "COC(=O)C1=C(C)NC(=O)NC1c1ccccc1", "note": "(stereo not drawn)", "z-score": -0.341},
      {"smiles": "Cc1sc2nc(C)n(/N=C/c3ccc(O)cc3)c(=O)c2c1C", "z-score": -0.305},
      {"smiles": "Oc1[nH]c2ccccc2c1N=NC(=S)NCCc1ccccc1", "z-score": "3.06 (active)"},
      {"smiles": "Cc1nc(NC(=O)CSc2ccc(-c3nc4ccccc4[nH]3)cn2)sc1C", "z-score": -0.0534},
      {"smiles": "O=C(NCCCN1CCOCC1)c1ccc(CS(=O)(=O)c2ccc(Br)cc2)o1", "z-score": -0.0398},
      {"smiles": "O=C(CSc1c[nH]c2ccccc12)NCC1CCCO1", "note": "(stereo not drawn)", "z-score": -0.0605}
    ]}
  ]
}
